FMDV inh = foot and mouth disease virus antiviral activity. AID 1159524. FMDV antiviral cell-based qHTS. 410,000 tested, 1.2% active. Potency, µM (highest dose often 57.9 µM), for the others: at the top dose activity change, negative = inhibition, usual class: inhibitors; calls by dose curve; tested in HEK293T cells; further: read-out not given here; potency means the concentration at half of the fitted maximal effect; nearly all actives have a fitted effect of over 45% in size
Vaccinia mCherry = vaccinia inhibition (mCherry reporter). Vaccinia virus mCherry reporter infection, fluorescence. Potency, µM (top dose mostly 36.5 µM), for the others: at the highest dose activity change, negative = inhibition, hits mostly inhibitors. 310,000 tested, 0.63% active. AID 720579; calls by dose curve; tested in A549 cells; further: potency means the concentration at half of the fitted maximal effect; nearly all actives have a fitted effect of over 35% in size
HCMV inh = blocks human cytomegalovirus replication. HFF cells, HCMV-luciferase reporter, 72 h; hits give low values. activity change, negative = inhibition, % at 57.5 µM. 410,000 tested, 4.5% active. AID 1259415; in the data active means activity change below about -60%; inconclusive means no clear call, values can overlap the other calls; inactive means above about -39%
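Two compound doses tested in HFFs infected with HCMV-luciferase, MOI 1 PFU/cell, 72 h at 37C. Lysate luminescence read with OneGlo; data normalized against buffer-only and 10uM Salinomycin inhibitor controls.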
Vaccinia Venus = inhibitors of vaccinia virus (Venus reporter). Vaccinia virus Venus reporter expression, fluorescence. Potency, µM (top dose mostly 36.5 µM), for inactives: at the highest dose activity change, negative = inhibition, most hits filed as inhibitors. 330,000 tested, 0.46% active; calls by dose curve; tested in A549 cells; further: potency means the concentration at half of the fitted maximal effect; nearly all actives have a fitted effect of over 30% in size
HCV inh = blocks hepatitis C virus. Potency, µM (doses to about 41.8 µM), for inactives: at the top dose activity change, negative = inhibition, most hits filed as inhibitors. AID 651820. Huh7.5.1 HCVcc-Cre infection, luciferase reporter, 44 h. 340,000 tested, 3.4% active; active means well fitted inhibition curve with a large enough effect; inconclusive means small, poorly fitted or top-dose-only effect, or another doubt; inactive means no such curve, though single readings can be large or run the other way; further: potency means the concentration at half of the fitted maximal effect
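Cells (1,000/well) were plated 4 h before compound, then infected with HCVcc-Cre virus (~0.5 moi). After 44 h further culture, infection was read as luciferase luminescence following a 15 min substrate incubation at room temperature.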
* hit, by the source's call; i = inactive; ? = inconclusive; . = not tested or not shown. Most compounds without a hit are left out; they make up all but 7.3% or so of the library. On the % scale 0 is the no-effect control and ±100 the full control effect.

SMILES	FMDV inh	Vaccinia mCherry	HCMV inh	Vaccinia Venus	HCV inh
O=C(Cc1n[nH]c(=O)c2ccccc12)OCC(=O)c1ccc2c(c1)OCCO2	1%	.	-87*	.	-8%
O=C(Nc1ccc2c(c1)OCCO2)c1cc2sccc2n1Cc1ccccc1	?	i	?	-20%	11µM*
O=C(c1csnn1)N1CCC2(CC1)CCN(c1ccccc1)CC2	-9%	.	.	.	.
Brc1cnc(N2CCCCC2)nc1N1CCOCC1	-17%	-11%	78	1%	13%
Nc1nc(Sc2ccc([N+](=O)[O-])c3nonc23)c2[nH]cnc2n1	?	?	-85*	141%	2.8µM*
COCCNc1nc2c(c(=O)n(C)c(=O)n2C)n1CCCc1ccccc1	-28%	i	36	-21%	.
CCOc1ccc(-c2nc(N)ncc2-c2ccccc2)c(O)c1	?	?	-21	?	10µM*
CC(C)(C)Nc1nc(NN)nc(NC(C)(C)C)n1	-22%	.	-85*	-27%	?
Cc1nnc(Cc2ccco2)c2n[nH]c(C)c12	-10%	-21%	2	-5%	.
CCOc1ccc(CN(C)C(=O)[C@H](Cc2ccccc2)NC(=O)OCc2ccccc2)cc1OC	20µM*	?	-13	-27%	?
COc1ccccc1CNC(=O)COC(=O)CCN=C1NS(=O)(=O)c2ccccc21	-4%	i	-16	-11%	3%
Cc1cccc(C(=O)OCC(=O)NC(=O)NC2CCCCC2)c1	-21%	-1%	-4	-14%	.
O=C(c1ccccc1)c1sc(N2CCOCC2)nc1-c1ccccc1	?	i	26	-8%	-19%
CCCNS(=O)(=O)c1ccc(CCC(=O)N2CCN(c3ccc(F)cc3)CC2)cc1	?	-7%	-65*	-20%	?
C/C(=N\Nc1ccccn1)c1cccs1	61%	-5%	114	-5%	10µM*
Cc1cccc(-c2nnn3c2nc(NCCc2ccc(S(N)(=O)=O)cc2)c2cc(Cl)ccc23)c1	-21%	-20%	?	-16%	.
COc1ccc(-c2noc(CCC(=O)NCCCN3CCN(c4ccccc4F)CC3)n2)cc1	?	.	-67*	.	?
CC(C)c1ccc([C@@H]2O[C@H](C)CC3=C2C(=O)OC(C)(C)O3)cc1	-11%	27%	3	-1%	.
CCC1CCCCN1CCCNC(=O)c1ccc2c(c1)N(Cc1ccc(Cl)cc1)C(=O)c1ccccc1S2(=O)=O (centres undefined)	-14%	-24%	-106*	-24%	.
O=C(CN1CCN(C(C(=O)Nc2ccc(F)cc2)c2ccccc2)CC1)NC1CC1 (centres undefined)	-1%	i	0	-2%	30%
COc1ccc2cc1Oc1ccc(cc1)C[C@H]1c3cc(c(OC)cc3CCN1C)Oc1c(OC)c(OC)cc3c1[C@H](C2)N(C)CC3	-23%	-5%	?	-17%	?
O=c1oc2ccccc2cc1-c1nc(-c2cccs2)no1	9%	-3%	16	-5%	.
CCNc1ncc2nc(CCc3ccccc3)c(=O)n(C)c2n1	26%	.	.	.	.
CCCC(=O)NC(=S)Nc1ccc(S(=O)(=O)Nc2ccc(OCC)cc2)cc1	64%	?	-29	-21%	-17%
CCOC(=O)Cc1csc(Nc2ccc(Cl)cc2)n1	13%	-2%	-72*	-9%	?
SMILES	FMDV inh	Vaccinia mCherry	HCMV inh	Vaccinia Venus	HCV inh
COc1ccc(-n2nc([N+](=O)[O-])c(=NCc3cccnc3)n2O)cc1	14%	-5%	10	-17%	4%
O=C(Nc1ccccc1)c1nc[nH]c1C(=O)NCc1ccccc1	-15%	-24%	-1	?	-13%
Cc1c(Cl)cccc1NC(=S)NNc1ncc(C(F)(F)F)cc1Cl	-18%	.	-102*	.	?
COc1ccc(-c2noc(CCCCC(=O)N3CCN(c4cc(C)ccc4C)CC3)n2)cc1	?	?	-96*	?	?
COCCCNC(=S)Nc1cc2oc3ccccc3c2cc1OC	10%	?	4	?	8.9µM*
Cn1cnc2nc(Cl)nc(Cl)c21	?	?	-72*	?	32µM*
COC(=O)c1c(Cl)c2n3ccccc3c(C)c(-c3ccccc3)c-2c1C(=O)OC	?	i	90	41%	13µM*
O=C(Nc1cc(C(F)(F)F)ccc1N1CCCCC1)C1=COCCO1	?	-13%	-17	-14%	.
CC(C)(C)c1ccc(OCc2ccc(C(=O)N/N=C3\CC4CC=CC34)cc2)cc1 (centres undefined)	11%	i	-68*	-10%	?

Compound activity deposited in PubChem BioAssay by National Center for Advancing Translational Sciences (NCATS).
